Assay [1] in a line: sensitizers of A549 cells to miR-34 induction, primary screen, imaging, A549 dox-inducible miR-34, nuclei and caspase counts (AID 1347080). The note with it: A549 miR-34 inducible, Hoechst nuclei count, 48 h.
A short description of assay [2]: survival rescue of mitochondrial mutant cells in low glucose, primary screen, MELAS cybrids, Rieske KO mouse fibroblasts, CellTiter-Glo (AID 1508586;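 active = mean z-score across replicates of 1.96 or higher in either the MELAS or the Rieske mutant cell line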;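 note: z relative to plate mean and SD of compound and empty wells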). For orientation: In ATP-based viability assays light output follows the ATP content of the culture.
Where [3] appears, read: stronger effect = lower value, cell number ratio, induced over uninduced.
[4] abbreviates: measured here: relative caspase fold change +Dox/-Dox.
[5] abbreviates: measured here: total cells with miR-34 induction, stronger effect = lower value.
[6] abbreviates: measured here: total cells without miR-34 induction.
The mark [7] stands for this setting: MELAS cybrid survival, CellTiter-Glo 48 h, stronger effect = higher value.
The mark [8] stands for this setting: Rieske KO mouse fibroblast survival, CellTiter-Glo 72 h.

This passage reports fold change, cell count and z-score results from PubChem BioAssay.

Calls of active or inactive are those of the source.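 Rule for the calls, unless noted: active = compounds whose cell count with miR-34 switched on is under 0.7 times the count with it off; inactive = the rest.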 *1 amine or outer side, *2 acyl side, *3 side chain or, on linkers, in order; H or OH if unused. Where a SMILES comes first, the peptide text is derived from it. Bridges are numbered along the chain shown (N, C = ends). Roman numbers before positions name the chains, in order. [ ]: non-standard residue; d: D form. Hexamethylenediamine = C(CCCN[*:2])CCN[*:1]; Dip = N[CH](C(=O)O)C(c1ccccc1)c1ccccc1; Chg = N[CH](C(=O)O)C1CCCCC1; NMeA = CN[CH](C)C(=O)O
Note: test concentration not given here.

In the case of `CC(=O)OCC(=O)[C@]1(O)CC[C@H]2[C@@H]3CCC4=CC(=O)CC[C@]4(C)[C@@H]3C(=O)C[C@@]21C`, the values for the fold change in assay [1] (setting [3]) and in assay [1] (setting [4]) were 0.938 (inactive) and 0.685, respectively. Moreover, the results for the cell count in assay [1] (setting [5]) and in assay [1] (setting [6]) were 9630 and 10300, respectively. Moreover, the z-score in assay [2] (setting [7]) was -0.429 (inactive); in assay [2] (setting [8]), -0.073.
Regarding `O=C(O)C(Cc1ccccc1[N+](=O)[O-])=NNC1=NC(c2ccc(Cl)c(Cl)c2)CS1` (configuration not stated), the fold change in assay [1] (setting [3]) is 0.88 (inactive); in assay [1] (setting [4]) it was 0.284. Also, the cell count in assay [1] (setting [5]) was 6240; in assay [1] (setting [6]), 7100. Also, the figures for the z-score in assay [2] (setting [7]) and in assay [2] (setting [8]) were -0.273 (inactive) and 0.221, respectively.
For `C=C1c2cccc(O)c2C(O)=C2C(=O)[C@]3(O)C(O)=C(C(N)=O)C(=O)C(N(C)C)[C@@H]3C(O)[C@H]12` (some centres not stated), the fold change in assay [1] (setting [3]) was 0.858 (inactive); in assay [1] (setting [4]), 1.09. Moreover, the cell count is 7630 in assay [1] (setting [5]) and 8890 in assay [1] (setting [6]). Besides, the z-score in assay [2] (setting [7]) was 5.63 (active); in assay [2] (setting [8]), 0.965.
On to `CC1(C)CCC(c2ccc(Cl)cc2)=C(CN2CCN(c3ccc(C(=O)NS(=O)(=O)c4ccc(NC(CCN5CCOCC5)CSc5ccccc5)c(S(=O)(=O)C(F)(F)F)c4)cc3)CC2)C1` (configuration not stated), for which the fold change in assay [1] (setting [3]) is 1.03 (inactive); in assay [1] (setting [4]), 0.848. Further, the cell count is 4260 in assay [1] (setting [5]) and 4140 in assay [1] (setting [6]). Moreover, the z-score in assay [2] (setting [7]) is 0.179 (inactive); in assay [2] (setting [8]) it was -2.71.
For the compound `COc1c(O)cc2c(c1O)[C@@H]1OC(CO)C(O)C(O)[C@H]1OC2=O` (some centres not stated), the fold change in assay [1] (setting [3]) is 0.888 (inactive); in assay [1] (setting [4]) it was 1.9. For the same compound, the cell count in assay [1] (setting [5]) worked out at 8260; in assay [1] (setting [6]), 9300. In addition, the results for the z-score in assay [2] (setting [7]) and in assay [2] (setting [8]) were -0.313 (inactive) and 0.533, respectively.
Take `N=c1ccn2c(n1)OC1C(O)C(CO)OC12` (configuration not stated): the fold change in assay [1] (setting [3]) is 1.07 (inactive); in assay [1] (setting [4]), 0.814. In addition, the values for the cell count in assay [1] (setting [5]) and in assay [1] (setting [6]) were 2350 and 2200, respectively. For the same compound, the z-score in assay [2] (setting [7]) was 0.074 (inactive); in assay [2] (setting [8]), 0.000793.
`NC(=O)c1noc(C(CCCC2CCCCC2)CC(=O)NO)n1` (configuration not stated): the fold change in assay [1] (setting [3]) was 0.791 (inactive); in assay [1] (setting [4]) it was 1.15. Also, the cell count is 6790 in assay [1] (setting [5]) and 8580 in assay [1] (setting [6]). Also, the z-score is -0.42 (inactive) in assay [2] (setting [7]) and -1.85 in assay [2] (setting [8]).
For `Cc1cncc(CN2CCC(=C3c4ccc(Cl)cc4CCc4cccnc43)CC2)c1`, the results for the fold change in assay [1] (setting [3]) and in assay [1] (setting [4]) were 1.04 (inactive) and 0.52, respectively. Moreover, the cell count was found to be 6230 in assay [1] (setting [5]) and 6000 in assay [1] (setting [6]). The z-score in assay [2] (setting [7]) was -0.369 (inactive); in assay [2] (setting [8]) it was -0.161.
Regarding `CCC(=O)OCC(=O)[C@]1(OC(=O)CC)C(C)C[C@H]2[C@@H]3CCC4=CC(=O)C=C[C@]4(C)[C@]3(Cl)C(O)C[C@@]21C` (some centres not stated), the fold change is 0.952 (inactive) in assay [1] (setting [3]) and 0.747 in assay [1] (setting [4]). Moreover, the figures for the cell count in assay [1] (setting [5]) and in assay [1] (setting [6]) were 5950 and 6250, respectively. The figures for the z-score in assay [2] (setting [7]) and in assay [2] (setting [8]) were -0.503 (inactive) and -0.134, respectively.
On to `COc1ccc(CCc2nc3cc(-c4c(C)noc4C)ccc3n2CC(C)N2CCOCC2)cc1Cl` (configuration not stated), for which the fold change is 0.88 (inactive) in assay [1] (setting [3]) and 0.277 in assay [1] (setting [4]). The cell count in assay [1] (setting [5]) was 7240; in assay [1] (setting [6]) it was 8230. Besides, the z-score in assay [2] (setting [7]) is -0.0999 (inactive); in assay [2] (setting [8]), -1.46.
As for `CNC(C)C(=O)NC(C(=O)N1CCCC1C(=O)NC(C(=O)NCCCCCCNC(=O)C(NC(=O)C1CCCN1C(=O)C(NC(=O)C(C)NC)C1CCCCC1)C(c1ccccc1)c1ccccc1)C(c1ccccc1)c1ccccc1)C1CCCCC1` (configuration not stated) (I: H-[NMeA][Chg]P[Dip] / II: H-[NMeA][Chg]P[Dip]; linker I:C-II:C via Hexamethylenediamine; configuration not given here), the fold change in assay [1] (setting [3]) was 0.971 (inactive); in assay [1] (setting [4]), 0.501. Besides, the cell count turned out to be 8750 in assay [1] (setting [5]) and 9000 in assay [1] (setting [6]). Moreover, the z-score in assay [2] (setting [7]) is -0.461 (inactive); in assay [2] (setting [8]), -0.132.
Take `CCCCC(F)(F)C(=O)CCC1C(O)CC(=O)C1CCCCCCC(=O)O` (configuration not stated): the fold change in assay [1] (setting [3]) is 0.926 (inactive); in assay [1] (setting [4]) it was 0.726. Besides, the cell count came out at 8100 in assay [1] (setting [5]) and 8740 in assay [1] (setting [6]). Further, the z-score is 0.0399 (inactive) in assay [2] (setting [7]) and -0.0235 in assay [2] (setting [8]).
Turning to `COc1cc2c(cc1-c1c(C)noc1C)ncc1[nH]c(=O)n(C(C)c3ccccn3)c12` (configuration not stated), the fold change in assay [1] (setting [3]) is 0.947 (inactive); in assay [1] (setting [4]), 0.831. In addition, the cell count came to 7600 in assay [1] (setting [5]) and 8030 in assay [1] (setting [6]). Moreover, the values for the z-score in assay [2] (setting [7]) and in assay [2] (setting [8]) were 0.365 (inactive) and -1.83, respectively.
As for `CCC(=O)O[C@@]1(C(=O)CCl)C(C)C[C@H]2[C@@H]3CC(F)C4=CC(=O)C=C[C@]4(C)[C@]3(F)C(O)C[C@@]21C` (some centres not stated), the figures for the fold change in assay [1] (setting [3]) and in assay [1] (setting [4]) were 0.853 (inactive) and 0.626, respectively. Moreover, the cell count in assay [1] (setting [5]) was 4930; in assay [1] (setting [6]), 5780. The results for the z-score in assay [2] (setting [7]) and in assay [2] (setting [8]) were -0.347 (inactive) and -0.183, respectively.
With `CC(=O)C1=C(O)C=C2Oc3c(C(C)=O)c(O)c(C)c(O)c3[C@]2(C)C1=O`, the fold change in assay [1] (setting [3]) is 0.866 (inactive); in assay [1] (setting [4]), 1.11. For the same compound, the cell count in assay [1] (setting [5]) was determined as 5890; in assay [1] (setting [6]), 6800. Besides, the z-score was -0.25 (inactive) in assay [2] (setting [7]) and 0.769 in assay [2] (setting [8]).
For `CC(CCC(=O)O)C1CC[C@H]2[C@@H]3CC(O)[C@@H]4CC(O)CC[C@]4(C)[C@@H]3CC[C@]12C` (some centres not stated), the fold change was 0.928 (inactive) in assay [1] (setting [3]) and 0.729 in assay [1] (setting [4]). Moreover, the cell count in assay [1] (setting [5]) was determined as 9520; in assay [1] (setting [6]), 10300. Also, the z-score was -0.299 (inactive) in assay [2] (setting [7]) and 0.38 in assay [2] (setting [8]).
Regarding `CC(C)(O)C1CC[C@@](C)([C@@H]2C(O)C[C@@]3(C)[C@@H]4CC(OC5OC(CO)C(O)C(O)C5O)[C@H]5C(C)(C)C(OC6OCC(O)C(O)C6O)CC[C@@]56C[C@]46CC[C@]23C)O1` (some centres not stated), the fold change in assay [1] (setting [3]) is 0.936 (inactive); in assay [1] (setting [4]) it was 0.796. For the same compound, the cell count worked out at 9300 in assay [1] (setting [5]) and 9940 in assay [1] (setting [6]). For the same compound, the z-score was -0.378 (inactive) in assay [2] (setting [7]) and 0.478 in assay [2] (setting [8]).
Turning to `CCOc1ccc(Cc2cc(C3OC(CO)C(O)C(O)C3O)ccc2Cl)cc1` (configuration not stated), the fold change in assay [1] (setting [3]) is 0.916 (inactive); in assay [1] (setting [4]), 0.801. In addition, the cell count in assay [1] (setting [5]) turned out to be 7650; in assay [1] (setting [6]) it was 8340. Moreover, the results for the z-score in assay [2] (setting [7]) and in assay [2] (setting [8]) were 0.52 (inactive) and -0.097, respectively.
Take `O=C1c2c(O)cccc2[C@H]([C@@H]2OC(CO)C(O)C(O)C2O)c2cc(CO)cc(O)c21` (some centres not stated): the fold change in assay [1] (setting [3]) is 0.88 (inactive); in assay [1] (setting [4]) it was 0.843. Besides, the values for the cell count in assay [1] (setting [5]) and in assay [1] (setting [6]) were 8560 and 9720, respectively. Further, the figures for the z-score in assay [2] (setting [7]) and in assay [2] (setting [8]) were -0.344 (inactive) and -0.143, respectively.
For `O=C(C=Cn1cnc(-c2cc(C(F)(F)F)cc(C(F)(F)F)c2)n1)N1CC(F)(F)C1`, the fold change in assay [1] (setting [3]) was 0.887 (inactive); in assay [1] (setting [4]), 0.422. Further, the cell count in assay [1] (setting [5]) was 1980; in assay [1] (setting [6]), 2230. Besides, the z-score was -0.618 (inactive) in assay [2] (setting [7]) and -7.49 in assay [2] (setting [8]).
Turning to `CC1C(NC(=O)C(=NOC(C)(C)C(=O)O)c2csc(N)n2)C(=O)N1S(=O)(=O)O` (configuration not stated), the fold change in assay [1] (setting [3]) is 0.929 (inactive); in assay [1] (setting [4]), 0.823. Moreover, the cell count in assay [1] (setting [5]) worked out at 7110; in assay [1] (setting [6]), 7650. For the same compound, the results for the z-score in assay [2] (setting [7]) and in assay [2] (setting [8]) were -0.398 (inactive) and 0.579, respectively.
For `Nc1nc(Cl)nc2c1ncn2C1OC(CO)C(O)C1F` (configuration not stated), the fold change in assay [1] (setting [3]) is 1.03 (inactive); in assay [1] (setting [4]) it was 0.719. Moreover, the cell count is 1700 in assay [1] (setting [5]) and 1650 in assay [1] (setting [6]). The z-score is 0.651 (inactive) in assay [2] (setting [7]) and -0.114 in assay [2] (setting [8]).
